Reference: PubChem BioAssay (NCATS)
Results filed as inconclusive are left out. Active and inactive are the calls of the source. Unless noted, the call rests on the fitted dose curve; in most records, active means well fitted curve in the direction sought with a large enough effect; inconclusive means small, poorly fitted or top-dose-only effect, or another doubt; inactive means no such curve, though single readings can be large; an effect the other way counts as inactive or inconclusive.

Columns and labels:
[1] = biological target: Glucocorticoid receptor (Homo sapiens) (UniProt P04150); assay: GR-GFP Redistribution (AID 450;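 active means compounds whose dose series gives a full or clear partial fitted curve of increased nuclear translocation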; further: potency means the concentration at half of the fitted maximal effect)
[2] = biological target: Glucocorticoid receptor (Homo sapiens) (UniProt P04150); assay: GR-EFC Redistribution (AID 451; calls by dose curve; further: potency means the concentration at half of the fitted maximal effect); settings: CHO-K1 GR-EFC translocation, beta-gal luminescence, 2 h
Outline: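 CHO-K1 cells expressing nuclear EA and GR-ED fragments of b-gal; compounds titrated up to 46 uM final, 2 h at 37 C. GR nuclear translocation read as complemented b-gal luminescence after 1 h RT detection.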

[3] = biological target: Mitogen-activated protein kinase 10 (Mus musculus) (UniProt Q61831); assay: JNK3 AlphaScreen Assay (AID 530; active means well fitted curve in either direction with a large enough effect, not every such curve was filed as active;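 further: kinase came from lysate of stimulated human HepG2 cells; signal reports phosphorylation of biotinylated GST-cJun 1-79 at Ser73 with 10 µM ATP; series mostly up to about 57 µM; on the % scale 0 is the no-effect control and ±100 the full control effect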)
Outline: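 Pre-activated (IL-1β/TNFα) JNK3 in HepG2 lysates phosphorylates biotin-GST-cJun(1-79), 10 uM ATP; anti-phospho-cJun(Ser73) AlphaScreen read at room temperature, pH 7.6 Tris buffer. Compounds pre-incubated 15 min as titrations.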

[4] = biological target: 3',5'-cyclic-AMP phosphodiesterase 4B (Homo sapiens) (UniProt Q07343); assay: qHTS Assay for Inhibitors of PDE-IV (AID 607; active means well fitted activation curve with a large enough effect in the main read-out, with a control signal flat, not every such curve was filed as active; further: % of control where 0% means no effect)
Outline: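 ACTOne HEK293 cells carry a modified cAMP-gated CNG channel and express endogenous PDE4; plated 1000 cells/well, compounds up to 22.9 uM final. Membrane-potential dye fluorescence (ex 535/em 590) was read; parental cells received 10 uM forskolin + 100 uM RO 20-1724.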

[5] = biological target: Cytochrome P450 2D6 (Homo sapiens) (UniProt P10635); assay: qHTS Assay for Inhibitors and Substrates of Cytochrome P450 2D6 (AID 891); further: nearly all actives have a fitted effect of over 60% in size; further: potency means the concentration at half of the fitted maximal effect;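 on activity change, negative = inhibition: luciferin methyl ether substrate demethylated by CYP2D6 with NADPH regeneration; on the % scale 0 is the no-effect control and ±100 the full control effect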
Outline: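 Human CYP2D6 (5 nM) with 30 uM Luciferin-ME EGE (at Km) in 100 mM KPO4, compound preincubated 10 min, then NADPH regeneration system for 60 min at room temperature. Luciferin read by luminescence; normalized to 1.43 uM quinidine.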

[6] = biological target: Cytochrome P450 2C9 (Homo sapiens) (UniProt P11712); assay: qHTS Assay for Inhibitors and Substrates of Cytochrome P450 2C9 (AID 883); further: nearly all actives have a fitted effect of over 60% in size; further: potency means the concentration at half of the fitted maximal effect; on activity change, negative = inhibition: on the % scale 0 is the no-effect control and ±100 the full control effect
Outline: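 Human CYP2C9 (10nM) with Luciferin-H at 100uM (its KM) in 25mM KPO4; compound preincubated 10 min at 37C, then NADPH regeneration for 60 min at 37C. Luciferin read by luminescence after detection reagent; normalized to 57uM sulphaphenazole as full inhibition.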

[7] = biological target: Cytochrome P450 3A4 (Homo sapiens) (UniProt P08684); assay: qHTS Assay for Inhibitors and Substrates of Cytochrome P450 3A4 (AID 884); further: potency means the concentration at half of the fitted maximal effect; nearly all actives have a fitted effect of over 50% in size
Outline: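 20 nM human CYP3A4 with 25 uM Luciferin-PPXE (at KM) in 200 mM KPO4, preincubated 10 min with compound; NADPH regeneration started a 60 min RT reaction. Luciferin detected by luminescence, normalized to 57 uM ketoconazole as full inhibition.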

[8] = biological target: Cytochrome P450 3A4 (Homo sapiens) (UniProt P08684); assay: qHTS Assay for Activators of Cytochrome P450 3A4 (AID 885); further: nearly all actives have a fitted effect of over 65% in size
Outline: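 20nM CYP3A4 + 25uM Luciferin-PPXE (=KM), 200mM KPO4; cpd 10 min RT; NADPH regen, 60 min RT; stop w/ detection buffer, 20 min; luminescence. Normalized to 57 uM ketoconazole.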

[9] = biological target: DNA dC->dU-editing enzyme APOBEC-3G (Homo sapiens) (UniProt Q9HC16); assay: qHTS for inhibitors of Vif-A3G interactions: Validation (AID 588379); further: 0% is about no effect
Outline: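 HeLa cells stably expressing Vif and A3G-eYFP, 700 cells/well, incubated overnight at 37 deg C, then exposed to compound overnight at 37 deg C. Inhibition of Vif-mediated degradation read as increased yellow fluorescence (Ex 488/Em 500-530) by laser-scanning cytometry.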

[10] = biological target: Cytochrome P450 2C19 (Homo sapiens) (UniProt P33261); assay: qHTS Assay for Inhibitors and Substrates of Cytochrome P450 2C19 (AID 899); further: nearly all actives have a fitted effect of over 60% in size; further: potency means the concentration at half of the fitted maximal effect
Outline: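 5 nM human CYP2C19 with 10uM Luciferin-H EGE (at KM) in 50mM KPO4, compound preincubated 10 min at 37C, then NADPH regeneration for 60 min at 37C. Luciferin read by luminescence after detection reagent; normalized to 57uM ketoconazole as full inhibition.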

[11] = biological target: Ubiquitin carboxyl-terminal hydrolase 1 (Homo sapiens) (UniProt O94782); assay: Inhibitors of USP1/UAF1: Pilot qHTS (AID 504865);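 further: rhodamine fluorescence freed from ubiquitin-rhodamine substrate followed over time; top concentration of the series differs between compounds; on the % scale 0 is the no-effect control and ±100 the full control effect; nearly all actives have a fitted effect of over 35% in size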
Outline: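 USP1/UAF1 complex (1nM) preincubated with compound 15 min at room temperature, then Ub-Rho substrate (150nM final) added. Fluorescence read kinetically at 480/540 nm, 6 reads every 60 seconds. Buffer: 50mM HEPES pH 7.8, 0.5mM EDTA, 0.1 mg/ml BSA, 1mM TCEP, 0.01% Tween-20.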

Sequence of Cytochrome P450 2C19 (Homo sapiens) (P33261 whole entry, looked up): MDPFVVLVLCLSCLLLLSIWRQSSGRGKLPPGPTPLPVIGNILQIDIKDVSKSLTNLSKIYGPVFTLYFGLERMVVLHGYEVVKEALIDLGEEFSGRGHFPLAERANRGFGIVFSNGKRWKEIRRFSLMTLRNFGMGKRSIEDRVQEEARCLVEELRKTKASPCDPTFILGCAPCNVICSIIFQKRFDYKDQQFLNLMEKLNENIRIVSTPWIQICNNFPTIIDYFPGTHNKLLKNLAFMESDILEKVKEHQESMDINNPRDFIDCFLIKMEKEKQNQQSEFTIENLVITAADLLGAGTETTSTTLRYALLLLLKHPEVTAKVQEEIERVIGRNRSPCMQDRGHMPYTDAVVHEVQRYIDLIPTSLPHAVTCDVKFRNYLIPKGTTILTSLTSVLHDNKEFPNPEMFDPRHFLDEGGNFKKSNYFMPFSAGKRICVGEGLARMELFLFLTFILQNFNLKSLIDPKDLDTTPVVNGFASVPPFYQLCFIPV
Sequence of Cytochrome P450 2D6 (Homo sapiens) (P10635 whole entry, looked up): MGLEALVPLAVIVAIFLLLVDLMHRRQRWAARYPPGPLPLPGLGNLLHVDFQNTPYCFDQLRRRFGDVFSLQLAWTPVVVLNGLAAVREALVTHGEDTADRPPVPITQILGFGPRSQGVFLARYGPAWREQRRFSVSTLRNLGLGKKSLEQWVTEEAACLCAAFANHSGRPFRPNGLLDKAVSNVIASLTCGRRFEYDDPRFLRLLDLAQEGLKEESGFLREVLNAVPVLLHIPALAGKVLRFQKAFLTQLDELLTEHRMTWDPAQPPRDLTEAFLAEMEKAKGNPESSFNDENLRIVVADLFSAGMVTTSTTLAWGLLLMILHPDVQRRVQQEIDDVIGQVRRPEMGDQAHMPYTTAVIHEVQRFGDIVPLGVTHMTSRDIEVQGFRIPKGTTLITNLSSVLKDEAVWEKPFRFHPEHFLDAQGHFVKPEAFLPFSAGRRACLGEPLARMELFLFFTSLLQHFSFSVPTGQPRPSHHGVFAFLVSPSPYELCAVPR
Sequence of Cytochrome P450 3A4 (Homo sapiens) (P08684 whole entry, looked up): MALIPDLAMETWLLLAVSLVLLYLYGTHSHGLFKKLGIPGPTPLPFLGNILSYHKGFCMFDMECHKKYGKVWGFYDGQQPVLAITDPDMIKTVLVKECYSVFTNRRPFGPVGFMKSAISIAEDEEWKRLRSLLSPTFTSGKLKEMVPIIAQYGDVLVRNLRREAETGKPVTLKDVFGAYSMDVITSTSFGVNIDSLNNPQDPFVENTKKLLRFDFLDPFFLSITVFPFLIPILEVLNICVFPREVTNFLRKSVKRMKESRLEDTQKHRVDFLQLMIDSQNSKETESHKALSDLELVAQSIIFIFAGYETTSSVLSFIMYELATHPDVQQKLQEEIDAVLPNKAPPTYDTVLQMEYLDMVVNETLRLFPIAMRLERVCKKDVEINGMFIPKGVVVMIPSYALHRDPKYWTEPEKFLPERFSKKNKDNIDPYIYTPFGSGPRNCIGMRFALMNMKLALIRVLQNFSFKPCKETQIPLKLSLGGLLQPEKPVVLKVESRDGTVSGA
Sequence of 3',5'-cyclic-AMP phosphodiesterase 4B (Homo sapiens) (Q07343 whole entry, looked up): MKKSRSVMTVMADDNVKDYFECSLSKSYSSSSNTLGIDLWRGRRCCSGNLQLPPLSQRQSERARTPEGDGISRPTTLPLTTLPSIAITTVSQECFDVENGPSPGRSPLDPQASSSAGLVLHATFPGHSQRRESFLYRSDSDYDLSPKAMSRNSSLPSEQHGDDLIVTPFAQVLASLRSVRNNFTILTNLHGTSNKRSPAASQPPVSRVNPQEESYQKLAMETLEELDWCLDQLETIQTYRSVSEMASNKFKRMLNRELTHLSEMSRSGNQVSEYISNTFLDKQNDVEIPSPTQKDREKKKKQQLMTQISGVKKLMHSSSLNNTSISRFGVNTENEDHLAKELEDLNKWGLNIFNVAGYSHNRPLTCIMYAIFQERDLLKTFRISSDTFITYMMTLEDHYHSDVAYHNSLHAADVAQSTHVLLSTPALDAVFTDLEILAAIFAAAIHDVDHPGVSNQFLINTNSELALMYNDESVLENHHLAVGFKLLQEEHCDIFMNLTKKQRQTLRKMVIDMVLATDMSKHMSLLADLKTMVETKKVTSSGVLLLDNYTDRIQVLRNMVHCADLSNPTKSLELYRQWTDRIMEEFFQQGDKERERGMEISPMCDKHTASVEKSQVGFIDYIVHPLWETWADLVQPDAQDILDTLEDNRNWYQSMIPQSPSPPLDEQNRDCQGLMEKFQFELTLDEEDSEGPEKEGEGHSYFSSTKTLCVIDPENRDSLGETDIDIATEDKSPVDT
Sequence of DNA dC->dU-editing enzyme APOBEC-3G (Homo sapiens) (Q9HC16 whole entry, looked up): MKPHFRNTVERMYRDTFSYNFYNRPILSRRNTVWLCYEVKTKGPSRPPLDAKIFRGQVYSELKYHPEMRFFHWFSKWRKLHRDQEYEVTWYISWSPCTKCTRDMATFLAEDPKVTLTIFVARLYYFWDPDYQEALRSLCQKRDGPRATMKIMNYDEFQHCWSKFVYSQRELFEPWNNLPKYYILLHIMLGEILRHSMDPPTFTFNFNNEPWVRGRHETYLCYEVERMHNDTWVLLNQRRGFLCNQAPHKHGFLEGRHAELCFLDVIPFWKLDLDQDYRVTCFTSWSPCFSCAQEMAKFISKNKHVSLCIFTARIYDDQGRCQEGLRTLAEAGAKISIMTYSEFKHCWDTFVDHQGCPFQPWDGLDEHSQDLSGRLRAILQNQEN
Sequence of Cytochrome P450 2C9 (Homo sapiens) (P11712 whole entry, looked up): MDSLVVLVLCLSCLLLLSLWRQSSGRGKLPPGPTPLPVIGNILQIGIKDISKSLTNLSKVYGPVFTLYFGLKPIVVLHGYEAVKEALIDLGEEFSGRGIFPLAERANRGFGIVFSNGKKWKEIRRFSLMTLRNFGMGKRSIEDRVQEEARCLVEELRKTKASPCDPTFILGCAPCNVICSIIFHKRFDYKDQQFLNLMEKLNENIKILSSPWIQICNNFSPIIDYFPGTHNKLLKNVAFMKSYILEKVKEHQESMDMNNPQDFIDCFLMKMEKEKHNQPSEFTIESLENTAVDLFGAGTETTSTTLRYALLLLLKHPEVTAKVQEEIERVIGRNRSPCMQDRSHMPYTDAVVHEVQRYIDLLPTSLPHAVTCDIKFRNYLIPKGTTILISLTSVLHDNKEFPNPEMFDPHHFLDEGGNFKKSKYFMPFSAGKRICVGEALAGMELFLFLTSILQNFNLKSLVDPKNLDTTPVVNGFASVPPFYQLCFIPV
Sequence of Glucocorticoid receptor (Homo sapiens) (P04150 whole entry, looked up, the tested form may be a part): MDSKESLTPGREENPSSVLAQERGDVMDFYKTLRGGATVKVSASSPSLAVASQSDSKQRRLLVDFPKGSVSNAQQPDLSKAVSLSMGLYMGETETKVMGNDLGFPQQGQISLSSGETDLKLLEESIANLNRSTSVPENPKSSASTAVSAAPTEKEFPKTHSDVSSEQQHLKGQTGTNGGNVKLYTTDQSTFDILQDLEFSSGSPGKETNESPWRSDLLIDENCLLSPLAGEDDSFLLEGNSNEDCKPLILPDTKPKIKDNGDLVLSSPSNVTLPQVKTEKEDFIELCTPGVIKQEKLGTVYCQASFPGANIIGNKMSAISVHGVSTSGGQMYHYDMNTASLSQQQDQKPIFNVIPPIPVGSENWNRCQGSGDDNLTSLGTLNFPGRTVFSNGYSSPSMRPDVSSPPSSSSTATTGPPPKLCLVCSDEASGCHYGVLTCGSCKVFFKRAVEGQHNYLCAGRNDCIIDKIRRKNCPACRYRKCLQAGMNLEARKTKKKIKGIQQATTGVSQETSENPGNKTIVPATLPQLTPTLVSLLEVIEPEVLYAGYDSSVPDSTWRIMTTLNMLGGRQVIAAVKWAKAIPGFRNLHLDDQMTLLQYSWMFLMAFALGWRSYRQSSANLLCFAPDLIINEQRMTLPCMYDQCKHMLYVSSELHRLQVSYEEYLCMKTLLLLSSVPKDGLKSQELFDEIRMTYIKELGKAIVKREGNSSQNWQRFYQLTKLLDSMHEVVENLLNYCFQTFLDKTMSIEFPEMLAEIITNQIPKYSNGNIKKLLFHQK
Sequence of Ubiquitin carboxyl-terminal hydrolase 1 (Homo sapiens) (O94782 whole entry, looked up): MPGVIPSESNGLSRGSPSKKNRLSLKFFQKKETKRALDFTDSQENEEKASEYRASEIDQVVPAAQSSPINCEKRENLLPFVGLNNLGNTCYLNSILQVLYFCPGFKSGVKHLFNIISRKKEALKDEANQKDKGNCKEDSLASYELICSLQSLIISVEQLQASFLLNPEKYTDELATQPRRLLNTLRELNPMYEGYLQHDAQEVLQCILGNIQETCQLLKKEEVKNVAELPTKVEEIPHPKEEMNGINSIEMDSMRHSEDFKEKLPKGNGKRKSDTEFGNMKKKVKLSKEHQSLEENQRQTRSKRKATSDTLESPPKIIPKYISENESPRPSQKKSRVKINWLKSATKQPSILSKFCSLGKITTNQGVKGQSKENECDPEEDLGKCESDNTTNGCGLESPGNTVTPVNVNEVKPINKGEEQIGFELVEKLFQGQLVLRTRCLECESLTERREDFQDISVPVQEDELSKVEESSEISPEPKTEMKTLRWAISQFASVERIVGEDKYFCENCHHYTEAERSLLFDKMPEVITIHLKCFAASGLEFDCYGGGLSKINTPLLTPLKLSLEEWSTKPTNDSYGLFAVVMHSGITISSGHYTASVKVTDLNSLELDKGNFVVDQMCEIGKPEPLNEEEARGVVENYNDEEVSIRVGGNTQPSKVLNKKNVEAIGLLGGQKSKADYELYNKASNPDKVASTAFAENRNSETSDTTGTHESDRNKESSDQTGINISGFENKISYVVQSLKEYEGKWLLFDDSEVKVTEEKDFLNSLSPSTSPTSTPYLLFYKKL

CCCC[C@H](CC)CN=C(N)NC(N)=NCCCCCCN=C(N)NC(N)=NC[C@@H](CC)CCCC
active: Potency [5] 3.16 µM
inactive: Potency [1] > 20.6 µM | Potency [2] > 20.6 µM | Potency [3] | Potency [4]

COc1ccc(CNc2oc(COc3ccccc3Cl)nc2C#N)cc1
inactive: Potency [1] > 20.6 µM

COc1ccc2oc(-c3ccccc3)c(OC)c(=O)c2c1
inactive: Potency [1] > 46 µM | Potency [2] > 46 µM | Potency [4] | Potency [8] | outcome [9]
active: Potency [6] 25.1 µM | Potency [7] 31.6 µM

OCc1ccncc1.OCc1ccncc1.[Cl][Pt]([Cl])([Cl])[Cl]
inactive: Potency [1] > 46 µM | Potency [2] > 9.22 µM | activity change, negative = inhibition [3] 0.578% [at 11.4 µM] | Potency [4]

N#C/C(=C\N1CCN(Cc2ccc3c(c2)OCO3)CC1)c1nc2ccccc2s1
inactive: Potency [1] > 20.6 µM

COC(=O)c1ccc(C2/C(=C(\O)c3ccc(OC)c(C)c3)C(=O)C(=O)N2c2cc(C)on2)cc1 (configuration not stated)
inactive: Potency [1] > 20.6 µM

CC1=CC(=O)C2=C(C)CC[C@@H]3[C@H](OC(=O)[C@H]3C)[C@H]12
inactive: Potency [1] > 46 µM | Potency [2] > 46 µM | Potency [3] | Potency [4]

COc1cc([C@@H]2Oc3cc([C@H]4Oc5cc(O)cc(O)c5C(=O)[C@H]4O)ccc3O[C@H]2CO)ccc1O
inactive: Potency [1] > 46 µM | Potency [2] > 46 µM | Potency [3] | Potency [8] | Potency [5] | outcome [9]
active: Potency [6] 2.51 µM

CCCCSc1nc(N)c(C#N)c(-c2cccs2)c1C#N
inactive: Potency [1] > 20.6 µM

O=c1cc(-c2ccccc2)oc2c1ccc1ccccc12
active: Potency [7] 12.6 µM | Potency [10] 2 µM
inactive: Potency [1] > 46 µM | Potency [2] > 46 µM | Potency [8] | outcome [9]

COc1cccc(-c2nc(NC(C)C)c3ccccc3n2)c1O
inactive: Potency [1] > 20.6 µM

Cc1ccc(C2C3CN(C(C)C)CC=C3C(C#N)=C(N)C2(C#N)C#N)cc1 (configuration not stated)
inactive: Potency [1] > 20.6 µM

C=C(CO)[C@H]1Cc2c(ccc3c(=O)c4c(oc23)COc2cc(OC)c(OC)cc2-4)O1
inactive: Potency [1] > 46 µM | Potency [2] > 46 µM | Potency [4] | Potency [6] | Potency [5] | Potency [10]

O=C(O)CCCC[C@@H]1SC[C@H]2NC(=O)N[C@H]12
inactive: Potency [1] > 46 µM | Potency [2] > 46 µM

O=c1c(O)c(-c2ccccc2)oc2cc(O)cc(O)c12
active: Potency [7] 15.8 µM | Potency [5] 20 µM | Potency [10] 3.98 µM
inactive: Potency [1] > 46 µM | Potency [2] > 46 µM | Potency [3] | Potency [4] | Potency [8] | outcome [9]

C[C@@H]1O[C@@H](OC[C@@H]2O[C@@H](Oc3c(-c4ccc(O)c(O)c4)oc4cc(O)cc(O)c4c3=O)[C@H](O)[C@H](O)[C@@H]2O)[C@H](O)[C@H](O)[C@@H]1O
inactive: Potency [1] > 46 µM | Potency [2] > 46 µM | Potency [3] | Potency [4] | Potency [6] | Potency [5] | Potency [10]

CN1C[C@H](C(=O)N[C@]2(C)O[C@@]3(O)[C@H]4CCCN4C(=O)[C@@H](Cc4ccccc4)N3C2=O)C[C@H]2c3cccc4[nH]cc(c34)C[C@@H]21
inactive: Potency [1] > 46 µM | Potency [2] > 46 µM | Potency [3] | Potency [4]

C[C@H]1[C@H](C)CC[C@@]2(C(=O)O)CC[C@]3(C)C(=CC[C@@H]4[C@@]5(C)CC[C@H](O)C(C)(C)[C@@H]5CC[C@@]43C)[C@@H]12
inactive: Potency [1] > 46 µM | Potency [2] > 46 µM | Potency [3] | Potency [4]

COc1ccc(C(=O)[C@H]2[C@H]3[C@@H](C(=O)[C@@H]4OC[C@H]3O4)[C@H]3C=Cc4ccccc4N32)c(OC)c1
inactive: Potency [1] > 46 µM | Potency [2] > 46 µM | Potency [3] | Potency [4] | Potency [5]

COc1ccccc1-c1oc2ccccc2c(=O)c1OC
active: Potency [6] 25.1 µM | Potency [10] 7.94 µM
inactive: Potency [1] > 46 µM | Potency [2] > 46 µM | Potency [8] | Potency [5] | outcome [9]

CCc1cc2c(=O)c(-c3nc4ccccc4[nH]3)coc2cc1OC(=O)N1CCOCC1
inactive: Potency [1] > 20.6 µM

CN(CCc1ccc(Cl)c(Cl)c1)CCN1CCCCCC1
inactive: Potency [1] > 46 µM | Potency [2] > 46 µM | Potency [3] | Potency [8] | Potency [11] | outcome [9]
active: Potency [5] 0.126 µM

Cc1c(C(=O)O)c(O)cc2c1C(=O)c1c(O)c([C@@H]3O[C@H](CO)[C@@H](O)[C@H](O)[C@@H]3O)c(O)c(O)c1C2=O
inactive: Potency [1] > 46 µM | Potency [2] > 46 µM | Potency [3] | Potency [6] | Potency [5]

C=C[C@@]1(C)C=C2CC[C@@H]3[C@](C)(CCC[C@@]3(C)C(=O)O)[C@H]2CC1
inactive: Potency [1] > 46 µM | Potency [2] > 46 µM | Potency [3] | Potency [4] | Potency [5]
active: Potency [6] 6.31 µM
